# Reference: ChEMBL document CHEMBL4513216, “Probing the Open Global Health Chemical Diversity Library for Multistage-Active Starting Points for Next-Generation Antimalarials” (ACS Infect Dis, 2020)
# About 8,600 (12%) of roughly 69,000 compounds showed an effect of 50% or more. What follows is part of a selection rich in strong results, with near analogues and random picks from the rest.
# System: Plasmodium berghei
# Assay: Screen against P. berghei liver stage (PbLuc), transformed with Luciferase, at 10uM
# Format: functional, HepG2
# Details: tested at 10 uM
row,SMILES,INHIBITION [%]
1,CN(C)c1nccc(N(C)C2CCCCC2)n1,25.5
2,Cc1nc(C)n(CC2CCCN(c3ncnc4ccsc34)C2)n1 (stereo not given),83.1
3,Cc1nc(C2CCCN(C(=O)c3cccc4c3OCO4)C2)sc1C (stereo not given),40
4,O=C1OCCN1CC(=O)N1C[C@@H]2CC[C@H]1CN(C(=O)c1cccnc1)C2,29.6
5,CSc1ccccc1C(=O)N1C[C@@H]2CC[C@H]1CN(C(=O)N(C)C)C2,21.2
6,Cc1ccccc1-c1cncc(C2CCN(CCO)CC2)n1,38.2
7,O=S(=O)(c1ccc(Cl)cc1)N1CCN(CCCn2ccnc2)CC1,76.7
8,Cc1ccc(C(NC(=O)C2CCC(O)CC2)c2cccnc2)cc1C (stereo not given),7.84
9,c1ccc2c(c1)CC(n1ccnc1-c1cc3n(n1)CCCNC3)CO2 (stereo not given),18.5
10,O=C(C1CC1)N1CCC2(CC1)CNCCO2,51.2
11,CC[S+]([O-])CCc1nc(CC(C)C)nn1-c1ccc2c(c1)OCCO2 (stereo not given),30.3
12,Cc1csc(N2CCCN(C(=O)CCN3CCCC3=O)CC2)n1,-21.8
13,CNc1ncc(CN(C)Cc2cc3n(n2)CCNC3)cn1,-99.3
14,CCO[C@H]1CC[C@H]2[C@H]1OCCN2C(=O)COc1ccccc1,34.9
15,N#Cc1ccc(S(=O)(=O)NC(=O)C2CC(c3ccccc3)=NO2)cc1 (stereo not given),6.09
16,O=C(CCCn1cncn1)N1CCC2(CC1)[C@H](O)C[C@@H]2OCCO,54.4
17,O=C(c1ccc(F)cc1)N1C[C@H]2CCC[C@@]2(COCc2ccccn2)C1,40.9
18,CCc1nsc(N2CCN(CC(=O)NCc3cccnc3)CC2)n1,78.1
19,CS(=O)(=O)CCC(=O)Nc1cc(Cl)c(Cl)cn1,35.2
20,Cc1cc(N2CCCC(c3nncn3C3CC3)C2)ncn1 (stereo not given),53.5
21,CC1CCN(C(=O)[C@H]2C[C@@H]3CCN(CC4CCOCC4)C[C@H]3O2)CC1,-7.24
22,CNC(=O)C1CN(C(=O)c2ccccc2)Cc2cn(C)nc21 (stereo not given),18.9

row,SMILES,INHIBITION [%]
1,COc1ccc(-c2cn[nH]c2)cc1CNC1CCCC1,9.04
2,COCc1cnc2n1CCN(C1CCC1)C2C (stereo not given),42.6
3,Cc1ccc(C)c(-n2cc(CN3CCOCC3)c(-c3ccccc3)n2)c1,33.4
4,CN(C)S(=O)(=O)N1CCC2(CC1)CC(Oc1ccccn1)CO2 (stereo not given),-60.2
5,Cc1nc(COC[C@]23COC[C@H]2CN(Cc2ccoc2)C3)cs1,-14
6,COC1CCN(c2cc(C(C)C)nc3ccnn23)C1 (stereo not given),7.6
7,COCCNC(=O)CCn1ncc2c(Cl)cccc21,55.7
8,Cc1ccc2c(c1)c(Sc1ccccc1)c(CC(=O)O)n2C,12.8
9,O=C([C@H]1C[C@H]2OCC[C@H]2N(C(=O)c2ccnnc2)C1)N1CCCCO1,19.5
10,Cc1cccc(CN2CCO[C@H]3[C@@H](OCc4ccncc4)CC[C@@H]32)n1,85.6
11,CCSC1(CNc2ncc(Br)cn2)CCOCC1,66.4
12,Cn1c(=O)c2cc(C(=O)NCCOc3ccccc3)ccc2n(C)c1=O,33.7
13,CCC[C@H]1CN(c2nccc(NCC)n2)C[C@@H]1NS(=O)(=O)N(C)C,48.7
14,Cc1cccnc1CCNC(=O)CC1C(=O)NCCN1CCC(C)C (stereo not given),-23
15,CC(=O)NC1CCN(C(=O)Nc2cccc(C(F)(F)F)c2)CC1,27.9
16,COc1ccc(OC)c2c(C)cc(N(CCO)CCO)nc12,1.79
17,COCCN(CC1CC1)c1nc(CCN)nc2sc(C)c(C)c12,65.3
18,CC(=O)Nc1nc(CN2CCCC2c2cnn(C)c2)cs1 (stereo not given),34.9
19,Cc1nc2c(c(N[C@@H](CO)C(N)=O)n1)Cc1ccccc1OC2,-13.4
20,Cc1nsc(N2CCN(C(=O)Nc3cccc(C#N)c3)CC2)n1,37.2
21,O=C(c1ccn(COc2ccc(F)cc2)n1)N1CCCCCC1,-24.6
22,COc1cccc(CNC(=O)CC2CSc3nc(C)c(C)c(=O)n32)c1 (stereo not given),27

row,SMILES,INHIBITION [%]
1,COc1cc(N2CCN(Cc3ccsc3)C(CCO)C2)nc(N)n1 (stereo not given),23.3
2,O=C1CCC2(CCCN(CCc3ccccc3)C2)N1Cc1cccnc1 (stereo not given),23.2
3,CC(C)n1c(=O)c2sccc2n(CC(=O)Nc2cccc(Cl)c2)c1=O,19.3
4,O=C(c1cc(Cl)c2c(c1)OCO2)N1CCN(c2ncccn2)CC1,15.4
5,Cc1cnn(CC2CN(Cc3nc4ccccc4s3)CCO2)c1 (stereo not given),74.4
6,CCn1nc2c(cc1=O)CN(CC(=O)Nc1nccs1)CC2,18.2
7,CCSc1ccccc1C(=O)NCCn1nc(-n2cncn2)ccc1=O,16.5
8,CCc1cnc(CNc2cccc3c2CCN(S(=O)(=O)CC)C3)o1,39.6
9,Cc1cccc(CN2C(=O)OCC2CO)c1F (stereo not given),-21.8
10,Cc1ccc(CN2CCCC3(CCC(=O)N3)CC2)s1 (stereo not given),-19.6
11,Cc1nccn1CC1CCCN1S(=O)(=O)Cc1cccc(C#N)c1 (stereo not given),45.7
12,COCC(=O)N1CC2=CC(C)(C)COc3ccc(OC)c(c32)C1,48
13,CN(Cc1ccon1)C(=O)C1CC(=O)N(Cc2cccnc2)C1 (stereo not given),-49.3
14,O=C(Cc1ccsc1)N1C[C@@H]2OCCN(CC3CC3)[C@@H]2C1,31.4
15,Cc1cc(F)cc(S(=O)(=O)Nc2ccn(CCCC#N)n2)c1,26
16,Cc1nc(CN2CCc3ncnc(-c4ccsc4)c3CC2)cs1,60.2
17,Cc1ccc(-c2ncc(C(=O)NCCNC(=O)C3CC3)s2)c(C)c1,-91.8
18,CN(C)CC(=O)N1CCC2(CC(=O)N(c3cccc(C#N)c3)C2)C1 (stereo not given),53.5
19,CCc1nc(CN(C)C2CCCN(c3cccnn3)C2)no1 (stereo not given),14.1
20,OCC(CO)Nc1nc(C(F)F)nc2ccccc12,51.9
21,CCS(=O)(=O)N(C)C1CCN(c2cccc(F)c2C(C)=O)CC1,-9.35
22,CCCc1nc(N2CCCCCC2)c2c(n1)c(C)nn2CC,78.4

row,SMILES,INHIBITION [%]
1,Cc1nnc(CN(C)CCc2nc(-c3cccc(Cl)c3)no2)n1C,34.5
2,c1cnc2c(c1)cc([C@@H]1CCCO1)n2CCN1CCCCC1,38.8
3,Cc1nnc(NCc2cccc(OCC3CCCO3)c2)c(C#N)c1C (stereo not given),1.74
4,c1cn2c(n1)CN(CC1CC1)CC(CN1CCOCC1)C2 (stereo not given),42.1
5,Clc1ccccc1C1CN(CCc2ccncc2)CCO1 (stereo not given),29.1
6,Cc1ccc(C(=O)N(C)CC(=O)NCC(F)(F)F)cn1,42
7,Cc1ccc(N(CC(=O)c2ccc(Br)cc2)C2=NCCCCC2)cc1,87.6
8,O=C(c1ccc(N2CCOCC2)nc1)N1CCCC(n2ccnc2)C1 (stereo not given),13.05
9,CNc1nc(CNC(=O)Nc2cccc(-c3ncc(C)o3)c2)cs1,20.1
10,CC(C)C(Sc1nnc(NC2CC2)s1)C(=O)NCc1cccnc1 (stereo not given),-26.7
11,CCOc1ccc(C2CCCN2C(=O)NCCn2ccnc2)cc1 (stereo not given),8.85
12,CC(=O)Nc1nc(C)c(S(=O)(=O)NCCc2cccnc2)s1,13
13,CSc1ccc(CN(C(=O)c2cc[nH]n2)C2CC2)cc1,59.1
14,Cc1ccsc1[C@@H]1CCN(C(=O)CCc2nc3ccccc3[nH]2)C[C@H]1O,-27.5
15,Cc1occc1C(=O)NCCOc1ccc(C(F)(F)F)cn1,27.7
16,CSCC(C)(O)CNS(=O)(=O)c1ccc(Br)cc1 (stereo not given),-23.5
17,CC1CN(Cc2ccc(C#N)cc2F)CCN1Cc1nccn1C (stereo not given),11.433
18,Cc1cc(C)nc(N2Cc3cnn(Cc4ccc(F)cc4)c3C2)n1,22.4
19,CCNC(=O)[C@@H]1C[C@H](NC(=O)c2cc(=O)[nH]c3ccc(C)cc23)CN1C,29.4
20,NC(=O)c1cn[nH]c1NC(=O)c1ccc2c(c1)OCO2,-16.4
21,COCCNc1ncc(-c2onc(C)c2C)c(-c2ccco2)n1,31.85
22,Cc1noc(CNC(=O)C(C)(C)NC(=O)OC(C)(C)C)n1,22

row,SMILES,INHIBITION [%]
1,O=C(Nc1ccccc1-c1cccs1)N1CCOCC1,-11.6
2,CCN(CC)c1ncc(Cl)c(C(=O)NC2CCc3nccn3C2)n1 (stereo not given),76.7
3,Cc1cc(-c2cc(S(=O)(=O)N3C[C@H](C4CC4)[C@@H](N)C3)c(C)s2)[nH]n1,25.5
4,CCCOc1c(Cl)cc(C(=O)N2CCOC23CCN(C)CC3)cc1Cl,55.4
5,Cc1nnc(N2C[C@@H](OCC3CCCC3)[C@H]3OCCC[C@H]32)s1,-36
6,Cc1cccc2c1nc1n2[C@@H](CNC2CCCCC2)COC1,51
7,CCc1ccc(CN2CCC3(CC2)CNC(=O)CO3)o1,33.7
8,CCc1ncnc(N2CCOCC2CCO)c1F (stereo not given),6.94
9,O=C(O)c1cc(-c2ccncc2)cc(S(=O)(=O)N2CCCCCC2)c1,-8
10,CCOC1COC2(CCN(CC3CC3)CC2)C1 (stereo not given),26.7
11,Cn1cc(CN2C[C@@H]3CN(C(=O)c4cccn4C)CCO[C@@H]3C2)cn1,24.9
12,COc1cccc(C(=O)N2CCN(Cc3nc(C(C)C)no3)CC2)c1,43.3
13,CCc1cnc2c(c1NCc1cccc(OC)c1)c(=O)n(C)c(=O)n2C,55.3
14,CC(C)CCN1C(=O)C2(NC(=O)c3ccccc3O2)c2ccccc21 (stereo not given),55.1
15,CCn1cc(CN2CCC(CCC(=O)Nc3ccccc3Cl)CC2)cn1,49.5
16,COc1c(C2CCCN2CC(=O)Nc2cccnc2)c(C)nn1C (stereo not given),19.4
17,Cc1nn(CN(Cc2ccsc2)C2CC2)c(=O)c2noc(C)c12,63.8
18,CCS(=O)(=O)c1nnc([C@@H](N)Cc2ccccc2)o1,11.6
19,O=C(c1cncs1)N1CCOCC(Cc2ccccn2)C1 (stereo not given),13.94
20,Cc1nc(N2CCCC2)ncc1C(=O)Nc1ccc(Br)cc1,-10.2
21,CCn1nc(C)c2nc(C(C)C)nc(NCC(C)O)c21 (stereo not given),-3.11
22,CCC(O)Cn1cc(C2=CCN(Cc3ccc(OC)cc3)CC2)cn1 (stereo not given),-8.97
